# Data taken from the OligoGym collection.
# Biological target: MFNG
# Experiment: pooled miR-30 sensor sort-seq; sequence = guide strand
# Details: shRNA
# Note: reference of the scale not given here.
row,Sequence,sensor-assay potency score (higher = more potent)
1,ATAGTTGTCATCGTCCACATGG,-0.521
2,TTTGTCTGGGCTGTCGGTGAAG,-0.931
3,AATGAAGACATCGTGTAGCTGT,0.421
4,TCGGTGAAGACAAATGTCTGTT,-0.485

# Biological target: MFRP
# Experiment: as above
# Details: shRNA
row,Sequence,sensor-assay potency score (higher = more potent)
1,TTGCAGAACTCGGTCTTGCTCG,-0.303
2,TGAAGTTGTGGAACTGTAGTTC,0.0577
3,TGGAACTGTAGTTCTATGCTGT,-0.0204
4,TGGTGTTGTAGCTCAGACCGAG,-0.523
5,TATGCTGAGGGCTTCGATCTTG,-0.113
6,TTGTCATCGCTGCCATCGGTGC,-1.66
7,TGTAGTTCTATGCTGTGTCCGG,-0.086
8,TGTCCTAAACAGCACAGCCAGC,-1.58
9,TACTGCTGCAGGTAGCTGGGAG,-0.172
10,TAGTTCTATGCTGTGTCCGGCA,-0.362
11,TCAAACTTGCACTCGTCCTGAG,0.173
12,TTGGTGAGGGTACTGCTGCAGG,-0.958

# Biological target: MIA
# Experiment: as above
# Details: shRNA
row,Sequence,sensor-assay potency score (higher = more potent)
1,TCTCGGACAATGCTACTGGGGA,-1.23
2,TAGTAATCTCCCTGAACGCTGC,-0.496
3,TGTCTGTCTTCACATCGACTTT,-1.3
4,TTGGGCATAGGACCACCCCTGA,-1.13
5,TTTGTCTGTCTTCACATCGACT,-0.999
6,ATTTGTCTGTCTTCACATCGAC,-0.34
7,TGGTCCGCACACAGCTTCCGGT,-1.49
8,TGGTCCTCTCGGACAATGCTAC,-1.39
9,TGAATGGTCAGGAATCGGCAGT,-0.833
10,TCAGGGTCTGGTCCTCTCGGAC,-1.41
11,TTCAGGGTCTGGTCCTCTCGGA,-0.169
12,TTTGCCAGGTTTCAGGGTCTGG,-1.17

# Biological target: MIB1
# Experiment: as above
# Details: shRNA
row,Sequence,sensor-assay potency score (higher = more potent)
1,TAGAAGTTTAATTCGTTCCAGG,0.00519
2,TTAACTCATCAGAACTTCCAAC,-0.501
3,ATTGGTATTATCCTTGTCCTTT,-0.409
4,TTTAGATAGTAAAACACGCATT,-0.883
5,TTCCTTATGACACTTTGCCAGT,-1
6,TTTACATCCACATCTGGTCTTT,0.23
7,TTAAAGTCTCAAACATTCCATC,-0.848
8,ATTGACATTGGTATTATCCTTG,0.229
9,TTGACCACTGACTTTTTCCTTA,0.24
10,TATGCTGTCGTTCAACAGCAAG,-1.72
11,TTTAGCAACATCTCCATTGGCA,0.277
12,TTCAACTACTGCTCGACACTGC,0.708
